High-throughput results deposited in PubChem BioAssay by several laboratories.
aSyn UTR inh: MLPCN primary screen, SNCA 5' untranslated region; alpha-synuclein 5'UTR reporter, inhibitor activity; inhibition, % (tested at 7.5 µM); hit rate 0.82% among 300,000; in the data active = inhibition above about 60%; inconclusive = no clear call, values can overlap the other calls;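 note: H4 neuroglioblastoma cells stably carrying SNCA 5'UTR luciferase fusion; 0% = DMSO wells and 100% = positive control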
IEC-6 cytotox: cytotoxicity in IEC-6 intestinal epithelial cells, primary screen, cytotoxicity control for KLF5 inhibitor project, cell-based, luminescence. IEC-6 cytotoxicity, luminescence viability. inhibition, % at 5 µM. hit rate 0.78% among 290,000; in the data active = inhibition above about 22%;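 note: 0% = plate median of test compound wells and 100% = cytotoxic reference compound wells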
Ba/F3 V617F tox: reduced viability of JAK2V617F-dependent Ba/F3 cells, primary screen, JAK2V617F inhibitor project, cell-based, Ba/F3 EpoR-JAK2V617F, luminescence; ATP luminescence; inhibition, % at 5.6 µM; hit rate 1.1% among 220,000; AID 1446, 2008;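 active = inhibition above the campaign mean plus 3 SD over all tested compounds, cut at about 24% in these data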;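 note: cytokine-independent growth of Ba/F3 cells driven by EpoR plus mutant JAK2; 0% = DMSO-treated cells and 100% = JAK inhibitor I control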
BaF3 tox: parental Ba/F3 cell viability inhibition, counter-screen for JAK2V617F inhibitor project, murine pro-B, CellTiter-Glo luminescence; CellTiter-Glo ATP luminescence; inhibition, % at 5.6 µM; hit rate 1.1% among 220,000; AID 1486, 2009;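 active = inhibition above a per-campaign cutoff, the mean inhibition of all tested compounds plus 3 SD, cut at about 27% in these data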;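 note: 0% = DMSO wells and 100% = JAK Inhibitor I control wells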
KLF5 inh: KLF5 expression inhibitors, primary screen, DLD-1 cells, luminescence; DLD-1 KLF5 promoter-luciferase reporter; AID 1700, 2009; inhibition, % at 5 µM; hit rate 0.23% among 290,000;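 active = inhibition above a per-plate limit of that plate's mean compound inhibition plus 3 SD, cut at about 60% in these data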;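 note: 0% = DMSO wells and 100% = LY294002 at 200 µM; higher means less KLF5 promoter-driven luciferase light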
APP transl inh: inhibitors of APP translation via 5'UTR reporter, primary screen, APP 5'UTR luciferase, SH-SY5Y cells. SH-SY5Y APP 5'UTR-luciferase reporter, luminescence. inhibition, % at 2 µM. hit rate 0.82% among 190,000. AID 1285, 2008;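 active = inhibition above a set limit, derived from the sample mean plus 3 SD, cut at about 45% in these data; inconclusive = one replicate passes the limit while the other fails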
Numbers without * were called inactive. Compounds with a hit are over-represented: about 2.2% of the library has one in this group of screens.

For CCn1c(O)c(/C=C2\C=NN=C2c2ccccc2)sc1=S the results were aSyn UTR inh 67.0*, IEC-6 cytotox 2.1, Ba/F3 V617F tox -2.5, BaF3 tox 3.9 and KLF5 inh -20.5.
Screening COc1cc(/C=C2/SC(=S)N(Cc3ccccc3)C2=O)ccc1O returned aSyn UTR inh -67.3, IEC-6 cytotox 9.6 and KLF5 inh -19.5.
Screening CCOC(=O)c1c(-c2ccc(OC)cc2)oc2cc(Br)c(O)cc12 returned aSyn UTR inh 24.9, IEC-6 cytotox -4.4 and KLF5 inh -16.2.
Screening O=S(=O)(Nc1ccc(-c2csc(-c3ccccc3)n2)cc1)c1ccc(F)cc1 returned aSyn UTR inh -0.6, IEC-6 cytotox 0.9, Ba/F3 V617F tox 2.9, BaF3 tox -0.5, KLF5 inh -32.7 and APP transl inh 3.7.
`O=S(=O)(c1cccc(C(F)(F)F)c1)N1CCCC1c1cccnc1` (configuration not stated) gave aSyn UTR inh 21.5, IEC-6 cytotox 16.3, Ba/F3 V617F tox -1.1, BaF3 tox 32.1* and KLF5 inh 20.2.
COC(=O)Cn1c2ccc(Cl)cc2c2nc(C)sc21 was read as aSyn UTR inh -44.8, IEC-6 cytotox -4.1, Ba/F3 V617F tox -2.8, BaF3 tox -2.5 and KLF5 inh -7.5.
For COc1ccc(CCNC(=O)c2c[nH]c3ccc(F)cc3c2=O)cc1OC the results were aSyn UTR inh 14.4, IEC-6 cytotox 7.1 and KLF5 inh 5.6.
`C#CCOCCOCCOCCNc1nc(N2CCN(C(=O)CCCCCCCCCCNC(=O)[C@H](CO)n3cc(CCCSC)nn3)CC2)nc(N2CCN(C(=O)CCCCCCCCCCNC(=O)[C@H](CCCCN)n3cc(C[C@@H](C)CC)nn3)CC2)n1` gave aSyn UTR inh 110.1*.
Screening CCN1C(=O)[C@@H]2[C@@H](c3ccc(-c4ccc(C(C)=O)cc4)c(OC)c3)N3CCCC[C@@]3(C(=O)OC)[C@@H]2C1=O returned aSyn UTR inh 15.3.
`O=[N+]([O-])c1cc(-c2ncccn2)c([N+](=O)[O-])s1` gave aSyn UTR inh -19.6, IEC-6 cytotox 5.3, Ba/F3 V617F tox 4.0, BaF3 tox 1.5, KLF5 inh 1.7 and APP transl inh 76.1*.
`O=C(NC(=S)NC(CO)c1ccccc1)c1ccc(F)cc1` (configuration not stated) gave aSyn UTR inh -6.7, IEC-6 cytotox 5.9 and KLF5 inh -1.0.
For Cc1ccc(Cn2c(O)c(N=NC(=S)Nc3ccccc3F)c3ccccc32)cc1 the results were aSyn UTR inh 71.4*, IEC-6 cytotox -3.6, Ba/F3 V617F tox -2.6, BaF3 tox 1.6, KLF5 inh -21.9 and APP transl inh 22.4.
`Brc1ccccc1C1=Nn2c(nnc2-c2ccco2)SC1` gave aSyn UTR inh 14.3, IEC-6 cytotox 1.7, Ba/F3 V617F tox -4.3, BaF3 tox 3.3 and KLF5 inh -8.0.
For CCCCNC(=S)N=Nc1c(O)n(Cc2ccccc2)c2ccccc12 the results were aSyn UTR inh 4.3, IEC-6 cytotox 0.2, Ba/F3 V617F tox 4.2, BaF3 tox 6.6, KLF5 inh -7.0 and APP transl inh -12.3.
`COc1ccc(C)cc1NC(=O)C(=O)NCc1ccncc1` gave aSyn UTR inh -0.6, IEC-6 cytotox 2.2, Ba/F3 V617F tox -1.8, BaF3 tox 96.2*, KLF5 inh -5.6 and APP transl inh -11.4.
`Cc1cc(C)cc(C(=O)NC(=S)Nc2ccc(-c3cc4ccccc4oc3=O)cc2)c1` gave aSyn UTR inh 96.8*, IEC-6 cytotox 6.5, Ba/F3 V617F tox 4.2, BaF3 tox 3.7, KLF5 inh 9.4 and APP transl inh 41.8.
For COc1ccc(-c2nc(NC(=O)c3n[nH]c(=O)c4ccccc34)sc2C)cc1 the results were aSyn UTR inh 39.6, IEC-6 cytotox 21.9*, Ba/F3 V617F tox 1.9, BaF3 tox 8.2, KLF5 inh -18.1 and APP transl inh 16.0.
Screening CCc1nc(SCC(=O)O)c(C#N)cc1C returned aSyn UTR inh -16.1, IEC-6 cytotox -2.3, Ba/F3 V617F tox -0.3, BaF3 tox 5.6, KLF5 inh -3.0 and APP transl inh 12.2.
For O=C(Nc1cccc2ccccc12)N(CCO)C1CCS(=O)(=O)C1 (configuration not stated) the results were aSyn UTR inh 20.1, IEC-6 cytotox 5.2 and KLF5 inh 3.4.
Cc1cc(C2=NNC(=NC3CC3)SC2)c(C)n1Cc1ccco1 was read as IEC-6 cytotox -1.6, Ba/F3 V617F tox -5.3, BaF3 tox -2.2, KLF5 inh -14.7 and APP transl inh 46.7*.
For N#CC1=C(N)Oc2c(ccc3ccccc23)C1c1cccs1 (configuration not stated) the results were aSyn UTR inh 110.2*, IEC-6 cytotox 1.9, Ba/F3 V617F tox -0.2, BaF3 tox 5.3, KLF5 inh -37.8 and APP transl inh -16.6.
For COc1ccc(CC(=O)Nc2cc(Cl)ccc2O)cc1 the results were aSyn UTR inh -21.4, IEC-6 cytotox 3.6, Ba/F3 V617F tox 70.3*, BaF3 tox 42.2*, KLF5 inh -21.8 and APP transl inh -2.3.
For COCCn1c(SCC(=O)N2CCCc3ccccc32)nc2ccccc2c1=O the results were aSyn UTR inh 14.5, IEC-6 cytotox 1.6, Ba/F3 V617F tox 5.8, BaF3 tox 60.2*, KLF5 inh 6.1 and APP transl inh 12.1.
Screening COC(=O)c1cccc(NC(=O)c2cnn(C)c2)c1 returned aSyn UTR inh -12.7.
For CCC(C)c1ccc(N(CC(=O)NC(C)(C)C)C(=O)CNC(=O)c2cccs2)cc1 (configuration not stated) the results were aSyn UTR inh -6.1, IEC-6 cytotox 0.3 and KLF5 inh -0.9.
`CCCCCCN1C2=NCCCN2c2ccccc21` gave aSyn UTR inh 10.8, IEC-6 cytotox -4.2, Ba/F3 V617F tox -1.0, BaF3 tox 2.4 and KLF5 inh -10.7.
CCS(=O)(=O)N1Cc2ccccc2CC1C(=O)N(C)CC(=O)Nc1cccc(F)c1 (configuration not stated) was read as aSyn UTR inh -7.0.
Nn1c(COc2ccccc2F)nnc1SCC(=O)NC1CCCCC1 was read as aSyn UTR inh 8.8.
For COc1nnc(-c2ccc(N3CCCCC3)c(N)c2)c2ccccc12 the results were aSyn UTR inh -46.0, IEC-6 cytotox 6.3, Ba/F3 V617F tox 37.1*, BaF3 tox 45.7*, KLF5 inh -9.4 and APP transl inh -17.6.
Cc1ccc(-n2nc3c(N4CCC(C(=O)NCCc5cccs5)CC4)nnc(C)c3c2C)cc1 was read as aSyn UTR inh 90.3*, IEC-6 cytotox 17.2 and KLF5 inh -29.8.
Screening CCn1c(=N)n(CC(=O)C(C)(C)C)c2ccccc21 returned aSyn UTR inh -3.1, IEC-6 cytotox -0.3, Ba/F3 V617F tox -5.5, BaF3 tox -1.5, KLF5 inh -13.2 and APP transl inh 63.9*.
